Test [1] is described as follows: Quantitative High-Throughput drug screen in 47 multiple myeloma cell lines against the NCATS MIPE library collection: XG6_PLB cell viability assay (AID 1919865). Further: nearly all actives have a fitted effect of over 40% in size. Summed up:
(§1)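 qHTS format: cells plated (500/well), pin-dosed with MIPE 4.0 compounds, kept 48 h at 37 °C. Readout was CellTiter-Glo luminescence, median RLU.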

Test [2] can be described thus: Quantitative High-Throughput drug screen in 47 multiple myeloma cell lines against the NCATS MIPE library collection: PE2_PLB cell viability assay (AID 1919869). Further: nearly all actives have a fitted effect of over 35% in size. Summed up:
as §1

A short description of test [3]: Quantitative High-Throughput drug screen in 47 multiple myeloma cell lines against the NCATS MIPE library collection: PCM6_Riken cell viability assay (AID 1919870). Further: nearly all actives have a fitted effect of over 30% in size. Summed up: as §1
Test [4] can be described thus: Quantitative High-Throughput drug screen in 47 multiple myeloma cell lines against the NCATS MIPE library collection: RPMI8226_ATCC cell viability assay (AID 1919871). Further: nearly all actives have a fitted effect of over 30% in size. Summed up:
as §1

Test [5] can be described thus: Quantitative High-Throughput drug screen in 47 multiple myeloma cell lines against the NCATS MIPE library collection: OPM2_DSMZ cell viability assay (AID 1919872). Further: nearly all actives have a fitted effect of over 30% in size. Summed up: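 We plated 500 myeloma cells per well, pinned in MIPE 4.0 compounds, and incubated for 48 hours at 37C. ATP was then quantified with CellTiter-Glo, with DMSO and media-only wells defining 100% and 0%.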

A short description of test [6]: Quantitative High-Throughput drug screen in 47 multiple myeloma cell lines against the NCATS MIPE library collection: KMS11_JCRBsus cell viability assay (AID 1919873). Further: nearly all actives have a fitted effect of over 50% in size. Summed up:
as §1

A short description of test [7]: Quantitative High-Throughput drug screen in 47 multiple myeloma cell lines against the NCATS MIPE library collection: VP6_DJ cell viability assay (AID 1919867). Further: nearly all actives have a fitted effect of over 40% in size. Summed up: as §1
Test [8] can be described thus: Quantitative High-Throughput drug screen in 47 multiple myeloma cell lines against the NCATS MIPE library collection: UTMC2_PLB cell viability assay (AID 1919868). Further: nearly all actives have a fitted effect of over 55% in size. Conditions: CellTiter-Glo ATP luminescence, 48 h; viability (% of DMSO control): at 45.8 µM (top of the series). Summed up:
as §1
For orientation: ATP-based viability assays read luminescence as a measure of living cells.

The nature of test [9]: Quantitative High-Throughput drug screen in 47 multiple myeloma cell lines against the NCATS MIPE library collection: XG1_PLB cell viability assay (AID 1919866). Further: nearly all actives have a fitted effect of over 35% in size. Summed up:
as §1

SMILES strings stand for the structures. Records with an inconclusive call do not appear. Active and inactive are the calls of the source. The call rests on the fitted dose curve; in most records, active means well fitted cell-killing curve with a large enough effect; inconclusive means small, poorly fitted or top-dose-only effect, or effect the other way; inactive means no such curve, though single readings can be large or run the other way. Positions of bridges follow the written chain, without caps; N, C: chain ends. Non-standard residues stand in square brackets, D forms with d. Residues, ends and D or L forms follow the SMILES beside them. ξ: configuration not given here. *: point of attachment. Octanoyl(6-Me) = CCC(C)CCCCC(=O)*; ξThr(3R) = C[C@@H](O)C(N)C(=O)O; dDab = NCC[C@@H](N)C(=O)O; Dab = NCC[C@H](N)C(=O)O
Potency means the concentration at half of the fitted maximal effect.

`CC1(C)CC(O)CC(C)(C)N1[O]`: the Potency entry in test [1], in test [2], in test [3], in [4], in test [5] and in [6] was “inactive” in each case.
As to `N#Cc1c(NC(=O)c2cccc3ccccc23)sc2c1CCCC2`, the Potency is 0.148 µM (active) in [1]; 0.296 µM (active) in test [7]; 0.418 µM (active) in test [8]; 0.526 µM (active) in test [2]; 0.296 µM (active) in test [3]; 2.64 µM (active) in test [4]. Further, the values for the Potency in test [5] and in [6] were 0.743 µM (active) and 0.148 µM (active), respectively.
In the case of `CC(Oc1ccc(O)cc1)(P(=O)(O)O)P(=O)(O)O`, the Potency result in [1], in test [7], in test [3], in test [4], in test [5] and in test [6] was “inactive” throughout. Also, the Potency in [2] is 2.35 µM (active).
Turning to `CN(CC(=O)N(Cc1ccc(C2CCCCC2)cc1)c1ccc(C(=O)O)c(O)c1)S(=O)(=O)c1c(F)c(F)c(F)c(F)c1F`, the Potency in test [9] is 4.69 µM (active); in test [7], 8.33 µM (active); in test [2] it was 3.32 µM (active); in test [3] it was 6.62 µM (active); in test [4], 23.5 µM (active); in [5], 23.5 µM (active).
For the compound `CCCc1nc(C(C)(C)O)c(C(=O)O)n1Cc1ccc(-c2ccccc2-c2nn[nH]n2)cc1`, the Potency result in test [1], in [9], in test [2], in [3], in test [5] and in [6] was “inactive” in each case.
For `COC1=C(OC)C(=O)C(CC=C(C)CCC=C(C)CCC=C(C)CCC=C(C)CCC=C(C)CCC=C(C)CCC=C(C)CCC=C(C)CCC=C(C)CCC=C(C)C)=C(C)C1=O`, the Potency entry in test [1], in [9], in test [8], in test [2], in test [3] and in [5] was “inactive” in each case.
As to `O=C(CN1C(=O)C2(CCCC2)NC[C@H]1c1cc(F)cc(F)c1)Nc1ccc2c(c1)C[C@@]1(C2)C(=O)Nc2ncccc21`, the Potency entry in test [9], in [7], in test [8], in test [3], in [4] and in test [6] was “inactive” throughout.
As to `Nc1cccc2c1C(=O)N(C1CCC(=O)NC1=O)C2=O` (configuration not stated), the Potency result in test [1], in test [8], in test [2] and in test [3] was “inactive” each time. In addition, in [5], the Potency is 0.0012 µM (active).
With `Cn1cc(C[C@@H](N)C(=O)O)c2ccccc21`, the Potency result in test [1], in test [9], in [2], in test [4], in test [5] and in test [6] was “inactive” each time.
As for `O=C(C[C@@H]1CC=CCCC(=O)O[C@H](c2ccccc2)CNC1=O)NCc1ccc(Cl)cc1`, the Potency in test [1] was 6.62 µM (active); in test [7], 13.2 µM (active); in [2], 9.35 µM (active); in [3] it was 5.9 µM (active). Moreover, the Potency entry in test [8], in test [5] and in [6] was “inactive” in each case.
Take `CC(=O)C1=C(O)C=C2Oc3c(C(C)=O)c(O)c(C)c(O)c3C2(C)C1=O` (configuration not stated): the Potency entry in test [9], in test [7], in test [8], in [2], in [3] and in test [4] was “inactive” throughout. The Potency entry in test [5] and in test [6] was “inactive” in each case.
On to `COc1cc([C@@H]2c3cc4c(cc3[C@H](O)[C@H]3COC(=O)[C@@H]23)OCO4)cc(OC)c1OC`, for which the Potency in test [9] was 0.0469 µM (active); in test [7], 0.296 µM (active); in [8], 0.209 µM (active); in test [2], 0.148 µM (active); in [3], 0.332 µM (active); in test [4], 0.469 µM (active). In addition, the Potency is 0.148 µM (active) in [5] and 0.0296 µM (active) in test [6].
As to `COc1ccc(Nc2nccc(NCCO)n2)cc1`, the Potency entry in [1] and in [8] was “inactive” in each case. Also, the Potency in [7] is 1.66 µM (active).
Take `CC(C)(O)Cn1c(NC(=O)c2ccc(-c3cn[nH]c3)s2)nc2cc(CN3CCOCC3)ccc21`: the Potency in test [9] is 0.743 µM (active); in test [7], 0.743 µM (active); in test [8] it was 0.372 µM (active); in test [2], 1.32 µM (active); in [3], 0.418 µM (active); in test [4] it was 2.35 µM (active). The Potency in test [5] was 2.35 µM (active); in test [6], 0.743 µM (active).
For `O=C1NC(=O)C(=Cc2ccc3nccc(-c4ccncc4)c3c2)S1`, the Potency in [1] is 0.0833 µM (active); in [7], 0.132 µM (active); in test [8] it was 0.0372 µM (active); in [2], 0.0469 µM (active); in test [3] it was 0.166 µM (active); in test [4] it was 0.235 µM (active). The Potency in [6] was 0.0662 µM (active).
Turning to `COc1ccc(C=Cc2cc(OC)c(OC)c(OC)c2)cc1NC(=O)[C@H](N)CO`, the Potency result in [1] is “inactive”. Further, the Potency was 0.001 µM (active) in test [8], 0.0042 µM (active) in test [3] and 0.0264 µM (active) in [4].
For the compound `CON=C(C(=O)N[C@@H]1C(=O)N2C(C(=O)O)=C(Cn3ccc(=N)n3CCO)CS[C@H]12)c1csc(N)n1`, the Potency entry in [1], in test [2], in test [3], in test [4], in [5] and in [6] was “inactive” each time.
As for `CC(=O)N[C@@H]1[C@H](O[C@@H]2c3ccc(c(Cl)c3)Oc3cc4cc(c3O[C@H]3O[C@H](CO)[C@@H](O)[C@H](O)[C@H]3NC(=O)CCCCCCCC(C)C)Oc3ccc(cc3Cl)C[C@H]3NC(=O)[C@H](N)c5ccc(O)c(c5)Oc5cc(O)cc(c5)[C@H](NC3=O)C(=O)N[C@H]4C(=O)N[C@H]3C(=O)N[C@@H]2C(=O)N[C@@H](C(=O)O)c2cc(O)cc(O[C@H]4O[C@H](CO)[C@@H](O)[C@H](O)[C@H]4O)c2-c2cc3ccc2O)O[C@H](CO)[C@@H](O)[C@@H]1O`, the Potency result in test [9], in [7], in [8], in test [2], in [3] and in test [4] was “inactive” in each case. Further, the Potency entry in test [5] and in [6] was “inactive” in each case.
Take `CCC(C)CCCCC(=O)N[C@@H](CCN)C(=O)NC(C(=O)N[C@H](CCN)C(=O)N[C@@H]1CCNC(=O)C([C@@H](C)O)NC(=O)[C@@H](CCN)NC(=O)[C@@H](CCN)NC(=O)[C@@H](CC(C)C)NC(=O)[C@H](Cc2ccccc2)NC(=O)[C@H](CCN)NC1=O)[C@@H](C)O` (stereo partly drawn) ({Octanoyl(6-Me)}-[Dab][ξThr(3R)][dDab][dDab][Dab]F[dL][dDab][dDab][ξThr(3R)]; lactam 4-C): the Potency entry in test [9], in [7], in test [2], in [3], in [4] and in [5] was “inactive” each time.
With `Cc1[nH]c(C=C2C(=O)Nc3ccccc32)c(C)c1CCC(=O)O`, the Potency in test [9] is 2.96 µM (active); in test [7] it was 13.2 µM (active); in test [8], 0.935 µM (active); in test [2], 9.35 µM (active); in test [3], 10.5 µM (active).
As to `CN(N=O)C(=O)N[C@H]1C(O)OC(CO)[C@@H](O)[C@H]1O` (some centres not stated), the Potency entry in test [1], in test [9], in test [2], in [3] and in test [4] was “inactive” in each case.
As for `COc1cc(OC)c(NC(=O)Nc2cc(C)on2)cc1Cl`, the Potency result in test [1], in test [9], in test [2], in test [3] and in test [5] was “inactive” throughout.
`CC(Cc1ccc(O)c(O)c1)(NN)C(=O)O` (configuration not stated): the Potency entry in test [1], in test [8] and in [2] was “inactive” throughout. Besides, the Potency in [6] is 26.4 µM (active).
Consider `Cc1cncc2cccc(S(=O)(=O)N3CCCN(C(=O)CN)C[C@@H]3C)c12`, for which the Potency was 14.8 µM (active) in test [1], 5.9 µM (active) in test [8] and 20.9 µM (active) in [3]. Further, the Potency result in [7], in test [4] and in test [5] was “inactive” each time.
For `N=c1ccn2c(n1)O[C@H]1[C@@H](O)[C@@H](CO)O[C@H]12`, the Potency in [9] was 5.9 µM (active); in test [7], 18.7 µM (active); in test [8], 14.8 µM (active); in test [6], 0.469 µM (active). For the same compound, the Potency result in test [2] and in [5] was “inactive” in each case.
As to `C[C@H]1[C@@H](OC(=O)CCC(=O)O)O[C@@H]2O[C@@]3(C)CC[C@@H]4[C@H](C)CC[C@@H]1[C@@]24OO3`, the Potency in [1] is 4.69 µM (active); in test [9], 10.5 µM (active); in test [8], 4.69 µM (active); in test [2], 5.26 µM (active); in test [3] it was 5.9 µM (active); in [6], 1.32 µM (active).
On to `C[C@@H](Cc1cc2c(c(C(N)=O)c1)N(CCCO)CC2)NCCOc1ccccc1OCC(F)(F)F`, for which the Potency result in test [1], in test [2], in test [3], in [4], in test [5] and in [6] was “inactive” in each case.
With `COc1ccc(C(C)=O)c(O)c1`, the Potency in test [1] was 18.7 µM (active). Also, the Potency result in test [2], in [3], in test [5] and in [6] was “inactive” throughout.
For the compound `N#CC(=Cc1ccc(O)c(O)c1)C(=O)NCc1ccccc1`, the Potency is 8.33 µM (active) in [1], 18.7 µM (active) in test [7], 14.8 µM (active) in [2] and 10.5 µM (active) in test [3]. For the same compound, in [5], the Potency entry is “inactive”.
As to `C[C@H]1COc2c(N3CCN(C)CC3)c(F)cc3c(=O)c(C(=O)O)cn1c23`, the Potency result in test [1], in [9], in test [8], in test [2], in test [3] and in test [4] was “inactive” in each case. Also, the Potency result in test [6] was “inactive”.
Consider `Nc1nc(=O)n([C@H]2CSC(CO)O2)cc1F` (some centres not stated), for which the Potency entry in [1], in test [7], in test [2], in test [3], in test [4] and in test [5] was “inactive” in each case.

The values above are taken from PubChem BioAssay (NCATS).
